Values joined by “and” are separate entries in the source; they are usually repeats but may differ in a detail not shown here. Equal values may be shown once. Inconclusive results are not listed. More than one record can exist for a structure, and the calls need not agree. Active and inactive are the calls of the source. Unless noted, calls come from the whole dose curve; as a rule, active = well fitted curve in the direction sought with a large enough effect in the repeat runs; inconclusive = weak or mixed curves; inactive = no such curve, though single readings can be large; an effect the other way counts as inactive or inconclusive.

A short description of assay [1]: qHTS assay to identify small molecule agonists of the vitamin D receptor (VDR) signaling pathway - cell viability counter screen (AID 743224). Note: nearly all actives have a fitted effect of over 50% in size. In outline: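 Counter screen for cytotoxicity: VDR-bla cells at 2,000 cells/well, 16 h compound exposure, then CellTiter-Glo luminescence after the beta-lactamase measurement.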
(In general: Quantitative high-throughput screening tests each substance at several concentrations.)

Assay [2] in a line: qHTS assay to identify small molecule antagonists of the vitamin D receptor (VDR) signaling pathway - cell viability counter screen (AID 743225). Note: nearly all actives have a fitted effect of over 50% in size. The method, boiled down: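 VDR-UAS-bla HEK 293T cells were plated and incubated 4 h at 37C, then dosed with compound plus 3 nM (final) 1-alpha,25-dihydroxyvitamin D3 for 16 h. After the 2 h beta-lactamase read, viability in the same wells was read as CellTiter-Glo luminescence after 30 min at room temperature.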

Assay [3] in a line: qHTS assay to identify small molecule agonists of the NFkB signaling pathway (AID 1159509; active = well fitted curve in the direction sought with a large enough effect in the signal ratio in the repeat runs, not every such curve was filed as active; the % refers to the signal ratio). In outline:
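Agonist activity was read as beta-lactamase-driven FRET change (460 and 530 nm emission, 405 nm excitation) following 1.5 hr substrate loading at room temperature. Beforehand, ME-180 NFkB-bla reporter cells were treated with compounds for 5 hr at 37 C.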

The nature of assay [4]: qHTS assay to identify small molecule agonists of the endoplasmic reticulum stress response signaling pathway (AID 1159516; active = well fitted activation curve with a large enough effect in the signal ratio in the repeat runs, not every such curve was filed as active; the % refers to the signal ratio). The method, boiled down: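 For this screen, HeLa cells stably carrying beta-lactamase under the ER stress response element received test compounds, positive controls or DMSO for 5 hr at 37 C; B/G FRET substrate was then added and dual-wavelength emission recorded.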

Assay [5] in a line: qHTS assay to identify small molecule agonists of the endoplasmic reticulum stress response signaling pathway - cell viability counter screen (AID 1159517; calls by dose curve; note: nearly all actives have a fitted effect of over 50% in size). In outline:
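Cpd-treated ESRE-bla HeLa (5 hr, 37 C) → LiveBLAzer 2 hr RT → CellTiter-Glo 30 min RT → luminescence.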

Assay [6] in a line: qHTS assay to identify small molecule antagonists of the retinoid-related orphan receptor gamma (ROR-gamma) signaling pathway - cell viability counter screen (AID 1159520). Note: nearly all actives have a fitted effect of over 50% in size. Note: potency is the fitted concentration of half-maximal effect. The method, boiled down: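 Tet-on ROR gamma CHO cells (1,000/well) were plated 4 hr, given compounds in DMSO for 2 hr at 37 C, then induced with 1 uM final doxycycline for 16 hr. Viability was read as ATP by CellTiter-Glo luminescence after 30 min.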

The target of assay [7] is Nuclear receptor ROR-gamma (Homo sapiens) (UniProt P51449). Nature of the assay: qHTS assay to identify small molecule antagonists of the retinoid-related orphan receptor gamma (ROR-gamma) signaling pathway (AID 1159521; note: nearly all actives have a fitted effect of over 50% in size; note: potency is the fitted concentration of half-maximal effect). The method, boiled down: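 Tet-on ROR-gamma CHO cells with ROR response element-luciferase reporter; compounds added 2 hr before 1 uM doxycycline induction, then 16 hr at 37 C. Antagonism scored as decreased ONE-Glo luminescence.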

Assay [8] in a line: qHTS assay to identify small molecule agonists of the AP-1 signaling pathway - cell viability counter screen (AID 1159525; calls by dose curve; note: nearly all actives have a fitted effect of over 55% in size). In outline:
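Each titration point was normalised to DMSO and tetra n-octyl ammonium bromide controls. The read was Cell Titer Glo luminescence after 30 min at RT, following 5 h compound exposure of ME-180 AP-1-bla cells at 37 °C.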

Assay [9] in a line: qHTS assay to identify small molecule agonists of the AP-1 signaling pathway (AID 1159526; calls by dose curve).
Assay [10] is described as follows: qHTS assay to identify small molecule agonists of the RXR signaling pathway - cell viability counter screen (AID 1159529). Note: nearly all actives have a fitted effect of over 50% in size. Note: potency is the fitted concentration of half-maximal effect. In outline: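 RXR-alpha-UAS-bla HEK 293T cells in medium with 2% charcoal-stripped FBS were pre-incubated 5 hr, then compound-treated 16 hr at 37 C. Viability was read by CellTiter-Glo luminescence in the same wells as the beta-lactamase assay, with tetraoctyl ammonium bromide as positive control.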

The nature of assay [11]: qHTS assay to identify small molecule antagonists of the retinoid acid receptor (RAR) signaling pathway - cell viability counter screen (AID 1159551). Note: nearly all actives have a fitted effect of over 35% in size. The method, boiled down: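 Measured by luminescent ATP detection, viability reflects C3RL4 cells treated 6 h at 37 C with test chemicals in the presence of 1 uM (final) retinol.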
Assay [12] is described as follows: qHTS assay to identify small molecule antagonists of the retinoic acid receptor (RAR) signaling pathway (AID 1159552; note: nearly all actives have a fitted effect of over 50% in size). The method, boiled down:
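Retinol signaling pathway inhibitors screened in C3RL4 RARE-luciferase reporter cells seeded overnight at 37 C, then compounds added with 1 uM (final) retinol as pathway substrate. After 6 hr at 37 C, luciferase luminescence read after 30 min at room temperature.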

Assay [13] in a line: qHTS assay to identify small molecule agonists of the retinoic acid receptor (RAR) signaling pathway (AID 1159553). As to conditions: C3RL4 RARE luciferase reporter, agonist, 6 h; activation: at 73.3 µM (top of the series) unless noted. In outline: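 6 hr compound exposure (DMSO vehicle) of overnight-plated C3RL4 RARE-luc cells at 37 C; luminescence quantified after 30 min RT with luciferase reagent.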

Assay [14] in a line: qHTS assay to identify small molecule antagonists of the estrogen related receptor (ERR) signaling pathway - cell viability counter screen (AID 1224818). The method, boiled down:
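Compounds dissolved in DMSO were applied to ERR cells seeded at 2,000 per well 6 h earlier. Cell viability followed 17.5 h later via 30-min CellTiter-Fluor fluorescence.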

The nature of assay [15]: qHTS assay to identify small molecule antagonists of the estrogen related receptor signaling pathway with the pleiotropic PPARgamma coactivator (PGC) cell viability counter screen (AID 1224822). In outline: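 Counter screen for cell viability: PGC/ERR cells, 6 h pre-incubation after plating, 17.5 h compound exposure at 37 C, fluorescence from CellTiter-Fluor after 30 min.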

Assay [16] is described as follows: qHTS assay to identify small molecule antagonists of the estrogen related receptor (ERR) signaling pathway from Tox21 library - cell viability counter screen (AID 1224834). Note: nearly all actives have a fitted effect of over 30% in size. The method, boiled down:
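Seeded ERR cells were rested 6 h at 37 C/5% CO2 before compounds, positive and negative controls or DMSO were added. Incubation continued for 17.5 h, and viability was then quantified by CellTiter-Fluor fluorescence.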

The target in assay [17] is Luciferin 4-monooxygenase (Photinus pyralis) (UniProt P08659). Nature of the assay: qHTS assay to identify small molecule inhibitors of firefly luciferase (AID 1224835). Note: nearly all actives have a fitted effect of over 25% in size. In outline: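 Quantitative HTS format; KM concentrations of both substrates. Purified P. pyralis FLuc activity quantified from luminescence images.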
A short description of assay [18]: qHTS assay to identify small molecule agonists of the constitutive androstane receptor (CAR) signaling pathway - cell viability counter screen (AID 1224836). Note: nearly all actives have a fitted effect of over 45% in size. The method, boiled down:
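HepG2 cells stably carrying hCAR and a CYP2B6-2.2kb reporter; 15-concentration compounds plus PK11195 (final 0.75 uM), 23 hr at 37 C/5% CO2. Viability read by CellTiter-Fluor fluorescence.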

A short description of assay [19]: qHTS assay to identify small molecule agonists of the NFkB signaling pathway - cell viability counter screen (AID 1159515; calls by dose curve; note: nearly all actives have a fitted effect of over 55% in size). In outline:
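Counter screen run alongside the NFkB-bla agonist assay: ME-180 reporter cells exposed to compounds for 5 hr, then lysed with CellTiter-Glo in the same wells. Luminescence, read after 30 min, reflects viable cells.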

Assay [20] concerns the target Retinoic acid receptor RXR-alpha (Homo sapiens) (UniProt P19793). Nature of the assay: qHTS assay to identify small molecule agonists of the RXR signaling pathway (AID 1159527; calls by dose curve; note: nearly all actives have a fitted effect of over 35% in size; note: potency is the fitted concentration of half-maximal effect). In outline: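 GeneBLAzer RXR-alpha-UAS-bla HEK 293T cells in 2% charcoal-stripped FBS medium were exposed to compounds for 16 hr at 37 C in agonist mode. Beta-lactamase reporter read as 460/530 nm FRET ratio after 2 hr substrate loading.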

Sequence of Retinoic acid receptor RXR-alpha (Homo sapiens) (P19793 whole entry, looked up): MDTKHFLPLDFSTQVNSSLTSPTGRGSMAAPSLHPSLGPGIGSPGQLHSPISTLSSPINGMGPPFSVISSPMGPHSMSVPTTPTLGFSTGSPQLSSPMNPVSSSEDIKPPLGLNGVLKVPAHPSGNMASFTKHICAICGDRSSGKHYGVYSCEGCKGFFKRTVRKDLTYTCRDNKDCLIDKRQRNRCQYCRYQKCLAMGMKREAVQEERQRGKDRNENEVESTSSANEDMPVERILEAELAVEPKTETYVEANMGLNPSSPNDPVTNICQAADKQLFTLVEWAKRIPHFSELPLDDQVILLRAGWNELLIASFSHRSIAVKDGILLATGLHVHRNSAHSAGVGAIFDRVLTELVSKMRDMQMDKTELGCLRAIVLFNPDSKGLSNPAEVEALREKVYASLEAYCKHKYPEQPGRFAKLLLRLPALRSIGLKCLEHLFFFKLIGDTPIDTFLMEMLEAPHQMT
Sequence of Luciferin 4-monooxygenase (Photinus pyralis) (P08659 whole entry, looked up): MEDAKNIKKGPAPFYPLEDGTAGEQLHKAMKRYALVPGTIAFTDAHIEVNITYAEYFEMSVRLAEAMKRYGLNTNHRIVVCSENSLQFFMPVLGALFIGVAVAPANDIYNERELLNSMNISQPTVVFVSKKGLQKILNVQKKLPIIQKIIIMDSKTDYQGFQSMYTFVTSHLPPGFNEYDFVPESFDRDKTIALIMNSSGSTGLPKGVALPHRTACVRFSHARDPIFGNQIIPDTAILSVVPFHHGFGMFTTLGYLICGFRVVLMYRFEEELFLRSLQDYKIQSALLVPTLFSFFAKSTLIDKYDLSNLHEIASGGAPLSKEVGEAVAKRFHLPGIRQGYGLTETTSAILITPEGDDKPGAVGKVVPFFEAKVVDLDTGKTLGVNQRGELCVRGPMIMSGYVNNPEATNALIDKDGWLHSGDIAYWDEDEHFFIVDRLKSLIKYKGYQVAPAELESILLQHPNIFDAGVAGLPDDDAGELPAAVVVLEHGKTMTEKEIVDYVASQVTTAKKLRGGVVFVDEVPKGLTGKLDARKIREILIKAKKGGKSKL

For `NCCc1ccc(O)cc1`, the outcome in [1], in assay [2], in assay [3], in [4], in assay [5] and in assay [11] was inactive. The call in [14] and in assay [15] was inactive. The Potency result in assay [6], in assay [7], in assay [8], in assay [9], in [12] and in [13] was “inactive” each time. For the same molecule, the Potency entry in [16], in assay [17] and in assay [18] was “inactive” in each case. Moreover, the Potency in assay [10] was 48.6 µM (active) and inactive.
In the case of `Nc1ccccc1C(=O)O`, the molecule was classed as inactive in assay [1], in assay [2], in assay [3], in assay [19], in assay [4] and in assay [5]. For the same molecule, the call in assay [11] was inactive. The Potency entry in [6], in assay [9], in [20], in assay [10], in [12] and in assay [13] was “inactive” each time. Besides, the Potency result in assay [16] and in [18] was “inactive” in each case.
In the case of `CCC[CH2][Sn]([Cl])([Cl])[Cl]`, the call in [1], in [3], in assay [19], in [4], in assay [5] and in [11] was inactive. The Potency entry in assay [6], in [9], in assay [20], in [10] and in [16] was “inactive” in each case.
For `Cc1cc(-c2cc(C)c(N)c(C)c2)cc(C)c1N`, the molecule was classed as inactive in assay [1], in [2], in [3], in assay [19], in [4] and in assay [5]. For the same molecule, in [11], the outcome was inactive. The Potency result in assay [6], in [9], in assay [20], in assay [10], in [12] and in assay [13] was “inactive” in each case. The Potency entry in [16] and in assay [17] was “inactive” each time.
In the case of `Cc1cccc([N+](=O)[O-])c1`, the molecule was called inactive in assay [1], in assay [2], in assay [4], in assay [5] and in assay [11]. The Potency result in assay [6], in assay [9], in assay [10], in [13], in [16] and in assay [17] was “inactive” in each case.
For the molecule `C[C@]12CC[C@H]3[C@@H](CC[C@@]45O[C@@H]4C(O)=C(C#N)C[C@]35C)[C@@H]1CC[C@@H]2O`, the molecule was classed as inactive in assay [1], in assay [2], in assay [19], in assay [4], in assay [5] and in assay [11]. Moreover, the Potency entry in [6], in assay [9], in [10], in [16] and in assay [18] was “inactive” each time.
On to `CCCCN(CCCC)SN(C)C(=O)Oc1cccc2c1OC(C)(C)C2`, for which the molecule was classed as inactive in [1], in assay [4], in assay [5] and in [11]. Besides, the Potency is 62.1 µM (active) in assay [6]; 22 µM (active) and 30.6 µM (active) in assay [7]. The Potency result in assay [8], in [9] and in assay [16] was “inactive” throughout.
As for `COC(=O)c1ccccc1C(=O)OC`, the outcome in assay [1], in [4], in assay [5] and in assay [11] was inactive. Besides, the Potency result in [6], in [7], in assay [8], in [9], in [10] and in [12] was “inactive” in each case. Besides, the Potency entry in [13], in [16], in assay [17] and in [18] was “inactive” in each case.
In the case of `COC(=O)NS(=O)(=O)c1ccc(N)cc1`, the outcome in assay [1], in [2], in assay [4], in assay [5] and in assay [11] was inactive. The Potency entry in [6], in [7], in [9], in [20], in [10] and in assay [16] was “inactive” each time. Moreover, the Potency result in assay [17] is “inactive”.
Regarding `O=S(=O)(c1ccc(Cl)cc1)c1cc(Cl)c(Cl)cc1Cl`, the result in assay [1], in assay [4], in assay [5] and in [11] was inactive. Also, the Potency entry in assay [6], in assay [10], in [13], in assay [16] and in assay [18] was “inactive” throughout.
In the case of `O=[N+]([O-])c1ccc(Oc2ccc(Cl)cc2Cl)cc1`, the call in [1], in assay [4], in assay [5] and in [11] was inactive. The Potency result in [6], in [8], in [9], in assay [16], in [17] and in assay [18] was “inactive” throughout. For the same molecule, the Potency in assay [20] is 696 nM (active); in assay [10] it was 43.9 µM (active) and inactive.

(Values after PubChem BioAssay (Tox21).)
